The supplement of paper PMC12645437, “Orthogonal IMiD-Degron Pairs Induce Selective Protein Degradation in Cells” (ACS Chemical Biology, 2025)
Whole data set: some 8,300 sequences, median “log2 fold change of degron read counts, EGFP-low vs EGFP+ sorted cells (limma voom), compound-induced degradation” near -1.1, cut for the highest 2% near 3.2. Shown is part of a subset that was picked to be rich in the highest values.

T1: CRBN, Q96SW2
T1 chain: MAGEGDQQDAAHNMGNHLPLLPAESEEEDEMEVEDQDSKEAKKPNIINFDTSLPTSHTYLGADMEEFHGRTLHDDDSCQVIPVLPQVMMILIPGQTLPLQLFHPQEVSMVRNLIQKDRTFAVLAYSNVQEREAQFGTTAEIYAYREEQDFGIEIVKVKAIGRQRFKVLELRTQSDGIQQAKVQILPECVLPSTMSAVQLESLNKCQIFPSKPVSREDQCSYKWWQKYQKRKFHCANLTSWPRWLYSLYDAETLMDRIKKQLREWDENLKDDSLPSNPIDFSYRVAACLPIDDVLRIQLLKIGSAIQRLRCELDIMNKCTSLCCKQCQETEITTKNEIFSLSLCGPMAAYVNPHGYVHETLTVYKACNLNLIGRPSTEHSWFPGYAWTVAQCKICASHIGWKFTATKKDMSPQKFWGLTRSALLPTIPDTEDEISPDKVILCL


Target: T1, CRBN, Q96SW2
Experiment: log2 fold change of degron read counts, EGFP-low vs EGFP+ sorted cells (limma voom), compound-induced degradation; higher = more compound-induced degradation of the degron-EGFP fusion; degrons are variants of IKZF1/3 zinc finger 2; compound dose not given here
Settings: Jurkat, 18 h
[1] = compound: compound 19 (5-tert-butyl-thalidomide)
[2] = compound: compound 22 (5-morpholino-thalidomide)
[3] = compound: compound 33 (diphenyl IMiD analogue)
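Also: pooled lentiviral library of zinc finger degron-EGFP fusions in mCherry-positive Jurkat cells, FACS-sorted after compound exposure, with degron abundance counted by next-generation sequencing.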

Sequence | log2 fold change of degron read counts [1] | log2 fold change of degron read counts [2] | log2 fold change of degron read counts [3] | log2 fold change of degron read counts (compound: thalidomide)
LECPICGFPCTQKGNLLRHIKL [46L_47E_49P_50I_52G_53F_54P_55C_67L_, Q9UKT9] | -1.29 | -1.77 | -0.153 | 1.04
FGCNQCGHHFTQKGNLLRHIKL [46F_47G_49N_50Q_52G_53H_54H_55F_67L_, Q9UKT9] | -2.24 | -2.34 | -1.76 | -1.83
FGCEICGHTFTQKGNLLRHIKL [46F_47G_49E_50I_52G_53H_54T_55F_67L_, Q9UKT9] | -3.25 | -2.98 | -3.48 | -3.14
FMCEICGHIFTQKGNLLRHIKL [46F_47M_49E_50I_52G_53H_54I_55F_67L_, Q9UKT9] | -2.42 | -2.92 | -1.97 | -2.73
LQCNQCGFNCTQKGNLLRHIKL [46L_47Q_49N_50Q_52G_53F_54N_55C_67L_, Q9UKT9] | -2.28 | -2.12 | -2.51 | -1.67
FHCPICGHHFTQKGNLLRHIKL [46F_47H_49P_50I_52G_53H_54H_55F_67L_, Q9UKT9] | -1.89 | -2.04 | -1.22 | -1.88
FDCNVCGAQFTQKGNLLRHIKL [46F_47D_49N_50V_52G_53A_54Q_55F_67L_, Q9UKT9] | -1.58 | -1.29 | -0.82 | -0.778
FVCEQCGAGFTQKGNLLRHIKL [46F_47V_49E_50Q_52G_53A_54G_55F_67L_, Q9UKT9] | -1.4 | -0.248 | 0.586 | 1.2
FKCPICGHRFTQKGNLLRHIKL [46F_47K_49P_50I_52G_53H_54R_55F_67L_, Q9UKT9] | -2.63 | -2.88 | -3.36 | -2.52
FQCDICGAFFTQKGNLLRHIKL [46F_47Q_49D_50I_52G_53A_54F_55F_67L_, Q9UKT9] | -2.31 | -1.64 | 0.643 | 0.872
FECNQCGRDFTQKGNLLRHIKL [46F_47E_49N_50Q_52G_53R_54D_55F_67L_, Q9UKT9] | -3.19 | -3.55 | -3.13 | -3.35
LYCPICGFCCTQKGNLLRHIKL [46L_47Y_49P_50I_52G_53F_54C_55C_67L_, Q9UKT9] | 3.56 | 3.56 | 2.91 | 1.99
LFCPICGFCCTQKGNLLRHIKL [46L_47F_49P_50I_52G_53F_54C_55C_67L_, Q9UKT9] | 3.44 | 3.46 | 2.76 | 2.26
LICPICGFCCTQKGNLLRHIKL [46L_47I_49P_50I_52G_53F_54C_55C_67L_, Q9UKT9] | 0.314 | 1.98 | 1.85 | 2.51
LCCPICGFCCTQKGNLLRHIKL [46L_47C_49P_50I_52G_53F_54C_55C_67L_, Q9UKT9] | 1.74 | 2.1 | 2.79 | 2.63
LMCPICGFCCTQKGNLLRHIKL [46L_47M_49P_50I_52G_53F_54C_55C_67L_, Q9UKT9] | 0.471 | 1.34 | 2.61 | 2.08
LHCPICGFCCTQKGNLLRHIKL [46L_47H_49P_50I_52G_53F_54C_55C_67L_, Q9UKT9] | 2.7 | 2.71 | 2.46 | 1.82
LQCPICGFCCTQKGNLLRHIKL [46L_47Q_49P_50I_52G_53F_54C_55C_67L_, Q9UKT9] | 1.14 | 2.25 | 2.13 | 3.61
LVCPICGFCCTQKGNLLRHIKL [46L_47V_49P_50I_52G_53F_54C_55C_67L_, Q9UKT9] | 1.02 | 2.52 | 2.24 | 2.97
LDCPICGFCCTQKGNLLRHIKL [46L_47D_49P_50I_52G_53F_54C_55C_67L_, Q9UKT9] | 0.0932 | -0.387 | 0.637 | 1.33
LNCPICGFCCTQKGNLLRHIKL [46L_47N_49P_50I_52G_53F_54C_55C_67L_, Q9UKT9] | 1.6 | 0.635 | 0.926 | 1.15
LLCPICGFCCTQKGNLLRHIKL [46L_47L_49P_50I_52G_53F_54C_55C_67L_, Q9UKT9] | 0.766 | 0.49 | 1.44 | 1.92
LWCPICGFCCTQKGNLLRHIKL [46L_47W_49P_50I_52G_53F_54C_55C_67L_, Q9UKT9] | 3.2 | 3.49 | 2.92 | 2.17
FVCNVCGARFTQKGNLLRHIKL [46F_47V_49N_50V_52G_53A_54R_55F_67L_, Q9UKT9] | -0.689 | 0.0526 | -0.518 | 0.565
FDCEICGHAFTQKGNLLRHIKL [46F_47D_49E_50I_52G_53H_54A_55F_67L_, Q9UKT9] | -2.17 | -2.36 | -2.99 | -2.62
FQCEICGHAFTQKGNLLRHIKL [46F_47Q_49E_50I_52G_53H_54A_55F_67L_, Q9UKT9] | -3.35 | -3.01 | -2.87 | -1.5
FGCNQCGRAFTQKGNLLRHIKL [46F_47G_49N_50Q_52G_53R_54A_55F_67L_, Q9UKT9] | -2.18 | -2.21 | -2.02 | -1.91
FSCEICGRSFTQKGNLLRHIKL [46F_47S_49E_50I_52G_53R_54S_55F_67L_, Q9UKT9] | -1.46 | -2.51 | -1.36 | -1.71
